Dicer inh = human Dicer pre-microRNA cleavage inhibition. AID 1347074. hit rate 6% among 47,000. z-score at 25 µM. Q9UPY3. cat-ELCCA pre-miR-21 Dicer processing, chemiluminescence; active compounds read high; in the data active means z-score above about 3, passing the limit was not always enough;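 further: plate controls were vehicle for no effect and no enzyme for full effect; higher signal means more uncleaved substrate so more Dicer inhibition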
Target sequence (Q9UPY3 whole entry, looked up): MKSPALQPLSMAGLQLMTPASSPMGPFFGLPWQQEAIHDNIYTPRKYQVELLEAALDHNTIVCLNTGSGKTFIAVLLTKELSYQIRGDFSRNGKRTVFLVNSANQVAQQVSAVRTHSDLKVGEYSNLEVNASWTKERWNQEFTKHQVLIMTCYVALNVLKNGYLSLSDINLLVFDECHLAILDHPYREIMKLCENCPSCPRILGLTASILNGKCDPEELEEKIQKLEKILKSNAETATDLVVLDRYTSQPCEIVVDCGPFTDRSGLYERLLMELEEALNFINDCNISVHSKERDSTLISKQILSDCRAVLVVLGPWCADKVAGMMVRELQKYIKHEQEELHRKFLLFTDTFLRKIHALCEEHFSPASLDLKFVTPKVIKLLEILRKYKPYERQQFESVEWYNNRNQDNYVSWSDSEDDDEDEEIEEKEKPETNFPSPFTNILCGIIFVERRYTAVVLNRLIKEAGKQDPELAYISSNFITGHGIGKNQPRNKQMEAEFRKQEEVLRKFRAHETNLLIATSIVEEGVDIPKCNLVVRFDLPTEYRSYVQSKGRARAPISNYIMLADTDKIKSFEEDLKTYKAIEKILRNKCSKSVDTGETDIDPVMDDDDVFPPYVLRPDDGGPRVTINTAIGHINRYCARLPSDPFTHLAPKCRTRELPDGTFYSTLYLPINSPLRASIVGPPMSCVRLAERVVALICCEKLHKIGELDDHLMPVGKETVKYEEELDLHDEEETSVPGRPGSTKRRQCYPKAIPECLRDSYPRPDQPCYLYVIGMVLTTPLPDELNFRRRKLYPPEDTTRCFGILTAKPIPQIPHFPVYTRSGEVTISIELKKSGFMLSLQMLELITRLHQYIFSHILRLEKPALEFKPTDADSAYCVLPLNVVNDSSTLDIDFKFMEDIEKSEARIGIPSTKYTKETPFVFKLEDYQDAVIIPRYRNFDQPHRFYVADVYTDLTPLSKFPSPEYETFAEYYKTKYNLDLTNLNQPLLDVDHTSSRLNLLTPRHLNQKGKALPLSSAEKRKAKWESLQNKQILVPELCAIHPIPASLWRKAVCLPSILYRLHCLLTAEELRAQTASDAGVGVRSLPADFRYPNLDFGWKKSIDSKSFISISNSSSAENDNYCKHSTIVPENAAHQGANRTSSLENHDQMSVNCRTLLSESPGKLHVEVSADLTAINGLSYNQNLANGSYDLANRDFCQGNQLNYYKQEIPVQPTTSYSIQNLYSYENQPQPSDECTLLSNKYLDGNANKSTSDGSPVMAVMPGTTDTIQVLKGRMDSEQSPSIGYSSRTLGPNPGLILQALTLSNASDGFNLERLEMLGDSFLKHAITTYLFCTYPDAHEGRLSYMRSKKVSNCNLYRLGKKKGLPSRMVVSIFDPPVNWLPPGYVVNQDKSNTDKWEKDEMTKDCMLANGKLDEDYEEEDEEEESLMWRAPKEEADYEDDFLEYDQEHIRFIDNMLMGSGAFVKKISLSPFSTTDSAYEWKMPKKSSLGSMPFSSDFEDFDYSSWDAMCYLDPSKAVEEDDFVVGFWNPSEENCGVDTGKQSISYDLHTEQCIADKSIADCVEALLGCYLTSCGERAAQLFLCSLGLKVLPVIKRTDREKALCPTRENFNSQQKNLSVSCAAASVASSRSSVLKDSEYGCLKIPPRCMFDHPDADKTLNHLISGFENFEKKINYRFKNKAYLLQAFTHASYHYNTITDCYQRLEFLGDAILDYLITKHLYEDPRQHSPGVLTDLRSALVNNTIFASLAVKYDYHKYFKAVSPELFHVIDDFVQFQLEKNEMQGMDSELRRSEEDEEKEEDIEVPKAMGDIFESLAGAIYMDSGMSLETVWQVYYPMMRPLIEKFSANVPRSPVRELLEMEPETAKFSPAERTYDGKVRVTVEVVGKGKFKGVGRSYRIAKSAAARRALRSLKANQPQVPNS
Starred values were filed as active, the others as inactive. The sample as a whole holds a higher share of hits than the screen did.

SMILES	Dicer inh
C=CCNC(=S)NNC(=O)CSc1nnc(-c2ccccc2)n1C	-0.5
COc1ccc2ncc(-c3ccc(Cl)c(C)c3)nc2c1	-0.59
Cc1ccc(C)c(COc2ccc(C)nc2[N+](=O)[O-])c1	0.37
COC(=O)c1c(C)oc2ccc(OC(=O)N3CCOCC3)cc12	5.73*
O=C1CC(c2ccccc2Cl)Cc2nc(NCCc3ccccc3)ncc21 (stereo not given)	-0.73
CCOC(=O)c1ccc2c(c1)CC/C(=C\c1cccc(Oc3ccccc3)c1)C2=O	-1.56
COc1ccc(N(C(C)C(=O)O)S(C)(=O)=O)cc1 (stereo not given)	2.31
CN(/N=C/c1ccc(Cl)cc1)c1ncc(C(F)(F)F)cc1Cl	0.15
O=C(Nc1ccc(Cl)cc1)OCc1cc(-c2ccc(Cl)cc2)oc1C(F)(F)F	-0.33
CC1=CCC2C(=O)N(c3ccccc3O)C(=O)C2C1 (stereo not given)	-0.99
CC1(C)OC(=O)C(=NNc2cc(C(F)(F)F)cc(C(F)(F)F)c2)C(=O)O1	5.13*
Nc1ccc2nc(SCc3ccc(Cl)cc3)sc2c1	3.91*
O=C1N(Cc2ccccc2)c2ccc(Br)cc2C1(O)c1c[nH]c2ccccc12 (stereo not given)	3.86
COc1cc(Cl)ccc1N/N=C(\C#N)C(N)=O	4.95*
CCCCCCOc1ccc(OC(=O)c2ccncc2)cc1	8.88*
COc1ccc(-c2ncnn2-c2sc3c(c2C#N)CCCC3)cc1OC	-5.02
O=C1C2C3c4ccccc4C(CO)(c4ccccc43)C2C(=O)N1c1ccc(F)cc1 (stereo not given)	4.87*
N#CC1=C2N=C(N)c3ccccc3N2C2=C(C(=O)CCC2)C1c1ccc(F)cc1 (stereo not given)	0.21
COc1ccc2[nH]c(C(=O)Nc3ccc(Br)c(C)n3)cc2c1	-1.68
O=C1C(=O)N(CCCN2CCOCC2)C(c2ccc(F)cc2)/C1=C(\O)c1ccccc1 (stereo not given)	0.81
CC1CCc2c(sc(NC(=O)c3ccco3)c2C(=O)N2CCOCC2)C1 (stereo not given)	3*
CC(C)(C)NC(=S)Nc1cc(C(F)(F)F)cc(C(F)(F)F)c1	-0.68
CCOc1ccc(/C=C/c2nc(-c3ccc(OC)c(OC)c3)no2)cc1OCC	5.15*
CC(C)(C)NC(=O)c1cc2nc(-c3ccc(Br)cc3)cc(C(F)(F)F)n2n1	-1.21
O=C(N/N=C/c1ccc(Cl)cc1)c1csc(CS(=O)(=O)Cc2ccco2)n1	-0.81
SMILES	Dicer inh
COc1ccc(C2Oc3ccccc3C3CC(c4cccnc4)=NN32)cc1 (stereo not given)	1.87
CC(C)(C)c1ccc(-c2ncc(-c3cccc([N+](=O)[O-])c3)s2)cc1	0.03
CCCCOC(=O)Nc1nc2ccc(C)cc2s1	2.34
Cc1ccc(CNCc2ccc3c(c2)OCO3)s1	-0.56
CN1CCN(CC(=O)N2c3ccccc3C=Cc3ccccc32)CC1	7.01*
N#Cc1cnn(-c2cccc(Cl)c2)c1-n1cccc1	0.02
O=C1Sc2ccccc2N/C1=C/c1ccccc1	2.93
COC(=O)c1scc(S(=O)(=O)C(C)C)c1N/N=C(\C#N)C(=O)c1ccccc1	12.2
FC(F)(F)c1cccc(-c2noc(-c3cncc(C#Cc4ccccc4)c3)n2)c1	1.2
CCOC(=O)CSc1nc2ccccc2o1	-0.67
Cc1nn(C)cc1CNC(=O)c1nn2c(C(F)(F)F)cc(-c3cccs3)nc2c1Br	-0.17
CCCCCCc1c(O)nc(SCCN(C)C)[nH]c1=O	0.69
CCOC(=O)C1=C(C)Nc2nnnn2C1c1ccc(OC)c(OC)c1 (stereo not given)	1.59
Cc1cc(NS(=O)(=O)c2ccc(Nc3nc(-c4ccc(Cl)cc4)cs3)cc2)no1	2.94
CCS(=O)(=O)N1CCN(CC2CC=CCC2)CC1 (stereo not given)	3.72*
c1ccc(CN2CCC(Nc3ncnc4ccsc34)CC2)cc1	-0.06
CSc1sc(-c2nc(C)cs2)c(C)c1-c1ccnc(=S)[nH]1	-0.95
CC1CCN(C(=O)CCSc2nc(-c3ccco3)cc(C(F)(F)F)n2)CC1	0.51
Cn1c2c(c(=O)[nH]c1=O)C(c1ccc(C(C)(C)C)cc1)C1=C(N2)c2ccccc2C1=O (stereo not given)	0.87
CC(C)CNC(=O)C(=O)NCc1ccco1	-0.74
O=C1C2C3C=CC(C3)C2C(=O)N1c1nccs1 (stereo not given)	0.34
CCc1ccc(-c2nc3cc(NS(=O)(=O)c4ccccc4)ccc3o2)cc1	1.96
CCCN1C(=O)C(O)(CC(=O)c2cc(OC)ccc2OC)c2cc(Br)ccc21 (stereo not given)	-0.9
C[C@H]1O[C@@H](n2cnc3c(N)ncnc32)[C@H](O)[C@@H]1O	-0.22
CN1C(=O)c2cccc3c(S(=O)(=O)Nc4ccc(C(=O)O)c(O)c4)ccc1c23	-1.71
SMILES	Dicer inh
CCC(=O)Nc1nc(NC(=O)CC)nc(-c2ccccc2C)n1	2.9
CN(C)S(=O)(=O)N(CC(=O)Nc1ccc(F)c(F)c1)c1ccccc1	4.29*
CC(C)NC(=O)c1cnn2c1NC(c1ccc(Br)cc1)CC2C(F)(F)F (stereo not given)	5.83*
CCOC(=O)c1ccc(N2CC3CCCCN3C2c2ccc(Cl)cc2)cc1 (stereo not given)	-0.04
CC1=C(C(=O)OCC2CCCO2)C(c2ccccc2OCc2ccccc2)C2=C(CCCC2=O)N1 (stereo not given)	3.57*
S=C(NC1CCCCC1)C(=S)NC1CCCCC1	-1.07
CCSCCOC(=O)C1=C(C)NC2=C(C(=O)CCC2)C1c1ccccc1OCc1ccccc1 (stereo not given)	5.99*
CCOC(=O)C1=C(C)NC2=C(C(=O)CCC2)C1c1cccc(Br)c1 (stereo not given)	-0.86
Clc1ccccc1Cc1cn2cc(-c3ccccc3)nc2s1	4.12*
CCCCCC(C)NC(=O)C1c2ccccc2Oc2ccccc21 (stereo not given)	-0.35
O=[N+]([O-])c1ccc(C2NC(CO)(CO)CO2)cc1 (stereo not given)	0.08
Cc1ccc(C2CC(C(F)(F)F)n3nc(C(=O)N(C)Cc4c(C)nn(C)c4C)cc3N2)cc1 (stereo not given)	0.02
O=C(NC1CCSC1=O)c1ccc(-c2ccccc2)cc1 (stereo not given)	-1.78
O=C(c1cnn2c(C(F)F)cc(-c3ccccc3)nc12)N1CCCCC1	0.82
CC1(C)CC(=O)C2=C(C1)Nc1ccccc1N(C(=O)c1ccccc1)C2c1cccnc1 (stereo not given)	20.6
CC1CN(c2nc3ccccc3nc2SCC(=O)N2CCN(C3CCCCC3)CC2)CC(C)O1 (stereo not given)	1.78
CN1CCN(CC(=O)N2c3ccccc3Sc3ccc(Cl)cc32)CC1	1.3
O=C(Nc1cccc(C(F)(F)F)c1)Nc1csc(Cc2ccsc2)n1	-1.3
COC(=O)CSc1cc(C)c(Cl)cc1Cl	-0.42
CCCc1ccc(NC(=S)OC)cc1	-1.03
Cn1c(=O)[nH]c(=O)c2c1nc1oc(-c3ccccc3)cn12	1.06
CC1=C(C(=O)OCCOc2ccccc2)C(c2ccncc2)C2=C(CC(C)(C)CC2=O)N1 (stereo not given)	0.42
CC(NCc1cc2ccccc2cc1O)C(=O)O (stereo not given)	-0.11
O=C1NC(c2ccccc2)=N/C1=C/c1ccccc1	-0.81
c1coc(CN2CCN(Cc3ccc4c(c3)OCO4)CC2)c1	0.48
S=C1NC(c2ccccc2)=CC(c2ccsc2)S1 (stereo not given)	-1.63
COc1ccccc1OCCN1CCN(C)CC1	4.77*
CC1(C)Cc2c(c(N3CCOCC3)nc3sc(-c4cc(C(=O)O)co4)c(N)c23)CO1	0.3
FC(F)(F)c1cnc(NCCNc2cnc3ccccc3n2)c(Cl)c1	-1.18
N/C(=N\C(=O)N1CCOCC1)c1ccccc1	-0.12
